GRK2 inh: human GRK2 inhibition via aptamer displacement | P25098 | bead flow cytometry, FAM-aptamer displacement from GRK2 | inhibition of aptamer binding, % at 10 µM | 0.59% of 330,000 active;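 active means inhibition of aptamer binding above 40%, roughly 3 SD of noise, on plates passing a quality check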;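 further: median bead fluorescence of bound FAM aptamer so fluorescent compounds give negative values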
Target sequence (P25098 whole entry, looked up): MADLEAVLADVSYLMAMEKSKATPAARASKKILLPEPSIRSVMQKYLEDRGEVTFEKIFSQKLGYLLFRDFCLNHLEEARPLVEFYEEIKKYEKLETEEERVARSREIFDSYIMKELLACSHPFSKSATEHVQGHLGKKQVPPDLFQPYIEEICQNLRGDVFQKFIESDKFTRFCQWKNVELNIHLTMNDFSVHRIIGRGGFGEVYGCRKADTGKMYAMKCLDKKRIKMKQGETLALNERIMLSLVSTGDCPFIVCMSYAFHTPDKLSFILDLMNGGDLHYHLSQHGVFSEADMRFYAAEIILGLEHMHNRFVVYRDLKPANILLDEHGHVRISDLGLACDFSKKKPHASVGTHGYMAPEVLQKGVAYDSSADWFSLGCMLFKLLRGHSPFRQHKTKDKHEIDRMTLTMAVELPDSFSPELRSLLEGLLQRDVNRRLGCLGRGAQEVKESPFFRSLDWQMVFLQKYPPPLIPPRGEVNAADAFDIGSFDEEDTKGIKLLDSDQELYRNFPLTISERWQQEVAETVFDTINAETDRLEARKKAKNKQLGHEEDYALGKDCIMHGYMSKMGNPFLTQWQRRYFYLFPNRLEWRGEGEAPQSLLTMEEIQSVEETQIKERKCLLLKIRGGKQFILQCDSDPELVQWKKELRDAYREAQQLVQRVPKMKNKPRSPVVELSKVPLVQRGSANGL
Granule exo inh: lytic granule exocytosis inhibition; TALL-104 LAMP-1 surface exposure, flow cytometry; cells stimulated with thapsigargin and PMA; inhibition, % at 10 µM; 0.66% of 360,000 active; AID 651702;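 active means inhibition above about 55%, limit read from the data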
PP1 counter: counter-screen for PP5 inhibitors: inhibitors of human PP1-alpha | P62136 | purified PP1alpha, OMFP fluorescence | inhibition, % at 6.7 µM | 0.9% of 320,000 active | AID 2235;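 active means inhibition above the mean inhibition of all tested compounds plus 3 SD, computed separately for each screening campaign, cut at about 15% in these data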
NadD inh: NadD (S. aureus) enzyme inhibition. purified NadD enzyme, colorimetric absorbance read-out. inhibition, % at 20 µM. 0.78% of 360,000 active. AID 602399; in the data active means inhibition above about 26%
B2AR ag: activates human beta-2 adrenergic receptor causing internalization; P07550; Am2.2-beta2AR cells, FAP receptor internalization, flow cytometry; response, % (concentration not given with the values); 0.43% of 340,000 active; AID 504454;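 active means response above a set limit, near 3 SD of response in nonfluorescent compounds, cut at about 42% in these data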
B2AR ag CP1: agonists of human beta-2 adrenergic receptor. shares compounds with B2AR ag. Am2.2-beta2AR cells, FAP surface receptor, flow cytometry; stronger effect = lower value. percent response (surface receptor), % at 10 µM. 25% of 1,100 active;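 active means surface receptor percent response at or below 58%, roughly 3 SD from nonfluorescent compounds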
FAP fluor counter: flagged in Am2.2 fluorescence counterscreen for beta-2AR agonists; 1,100 tested, under 10 active; Am2.2 cells, FAP fluorogen flow cytometry; stronger effect = lower value; shares compounds with B2AR ag; calls only at 10 µM;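 active means percent response below a set limit in fluorescence channel 1 and below 50% in channel 8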
An asterisk follows results filed as active; i = inactive; / = no result given. An excerpt weighted towards active compounds, which were near 2.9% of everything screened.

SMILES	GRK2 inh	Granule exo inh	PP1 counter	NadD inh	B2AR ag	B2AR ag CP1	FAP fluor counter
CN(c1ccccc1)c1ccc(/C=N/NC(=O)CC#N)cc1	0	-5	3	-3	-6	104	i
CCC(C)NC(=O)C1CCN(S(=O)(=O)c2ccc(Br)s2)CC1 (centres undefined)	0	2	6	-1	-4	/	/
Cc1ccc(O)c(NC(=O)c2cccc(NC(=O)c3ccco3)c2)c1	0	0	-1	-8	85*	19*	i
C[C@@H](C(=O)N1CCN(C(=O)OC(C)(C)C)CC1)n1cc(CCCN=C(NC(=O)OC(C)(C)C)NC(=O)OC(C)(C)C)nn1	0	-2	-5	-3	-4	/	/
CCOc1ccc(NC(=O)Nc2ccc3c(c2)nnn3C)cc1	0	-4	-2	2	60*	101	i
COc1cc2ccc(C(C)=NNC(N)=S)cc2cc1OC	/	-2	/	0	/	/	/
O=C1C=C(Nc2ccccc2O)c2ccccc2C1=O	0	8	2	10	-4	/	/
Cc1cc(C)cc(NC(=O)C(OC(=O)c2sccc2C)c2ccccc2)c1 (centres undefined)	0	-6	2	4	64*	95	i
O=[N+]([O-])c1cccc(-c2nc(-c3ccccc3)c(-c3cccs3)[nH]2)c1	0	-8	-7	17	50*	111	i
CCOc1ccc(NC(=O)COc2ccc(S(=O)(=O)N3CCOCC3)cc2)cc1	2	-13	/	-1	-4	51*	i
C=CCOc1ccc(C=CC(=O)c2c(O)c(OC)c(OC)c(OC)c2OC)cc1	/	-3	/	2	5	/	/
CCOc1ccccc1C(=O)OCC(=O)Nc1cc(S(=O)(=O)N2CCOCC2)ccc1C	1	-2	-3	-4	-2	/	/
CC(C)(C)NC(=O)CN(C(=O)c1snc(C(=O)NC2CCCCC2)c1N)c1ccccc1F	3	1	-2	-4	-5	/	/
Cc1ccc(C(=O)NCCNC(=O)c2ccc(C)nc2)cc1	0	-4	0	-7	61*	115	i
CCN(Cc1ccccc1)c1ccccc1	/	4	/	-2	11	/	/
Cc1cc2oc(=O)cc(CN(C)Cc3cccc(F)c3)c2cc1C	1	49	2	-1	-8	/	/
O=C(CC1SC2=NCCN2C1=O)Nc1ccc(Cl)cc1 (centres undefined)	0	-1	-1	-2	19	/	/
Cc1noc(C)c1S(=O)(=O)N1CCCC(C(=O)N2CCC(C)CC2)C1 (centres undefined)	2	0	7	0	49*	120	i
Cc1cc(NC(=O)CSc2ccc3nnc(CCNC(=O)c4ccccc4)n3n2)no1	3	7	-8	2	-7	/	/
O=S(=O)(Nc1cccc2cccnc12)c1ccccc1	0	1	4	1	46*	90	i
Cc1ccc(CNC(=O)C2CCC(=O)N(CCCN3CCOCC3)C2)cc1 (centres undefined)	1	-4	-3	5	9	/	/
Cc1ccc(-n2ncc(C(=O)Nc3cc(Cl)cc(Cl)c3)c2C2CCNCC2)cc1C	/	88*	/	5	56*	76	i
O=C(c1cc2c(=O)n3ccccc3nc2s1)N1CCN(Cc2ccc3c(c2)OCO3)CC1	5	12	6	-4	74*	24*	i
CN(C)CCCNc1ncnc2sc(-c3ccccc3)cc12	0	8	7	-9	6	/	/
CC(C)NC(=O)C1C(c2ccc(C(F)(F)F)cc2)=Nc2ccccc2N1C(=O)c1cc2ccccc2[nH]1 (centres undefined)	/	-20	/	/	/	/	/
SMILES	GRK2 inh	Granule exo inh	PP1 counter	NadD inh	B2AR ag	B2AR ag CP1	FAP fluor counter
CC1(C(=O)NS(=O)(=O)c2cccs2)CCN1C(=O)c1ccccc1CCc1ccccc1 (centres undefined)	/	1	/	-2	/	/	/
CCOC(=O)Cn1nnnc1CN(Cc1ccccc1)Cc1cc2cc(CC)ccc2[nH]c1=O	1	-2	0	5	100*	62	i
Cc1nnc2sc(SCc3ccc(Br)cc3)nn2c1=O	0	-3	-3	1	5	/	/
O=C(CCn1c(=O)oc2cc(Cl)ccc21)Nc1ccc(N2CCOCC2)cc1	2	-2	-1	-2	-10	/	/
COc1ccc(S(=O)(=O)N(Cc2cccnc2)Cc2cc3ccccc3[nH]c2=O)cc1	1	17	3	1	-5	152	i
CC(C)Cc1nc2sc3c(NCc4ccco4)ncnc3c2c2c1COC(C)(C)C2	0	-3	0	10	65*	28*	i
CCN(CC)S(=O)(=O)c1cc(C(=O)Nc2cc(Cl)ccc2N2CCN(C)CC2)ccc1Cl	1	5	6	4	74*	20*	i
COc1cccc(CNC(=O)Cn2c(=O)c3cccn3c3ccccc32)c1	0	-1	-5	-5	-12	/	/
COc1cc(C(=O)O[C@H]2C/C(C)=C/CC[C@@]3(C)O[C@@H]3[C@H](O)[C@@H]2C(C)C)cc(OC)c1OC	1	-3	2	-2	-1	/	/
O=C1CCN(CCc2ccccc2)CCN1CCSc1ccccc1	0	-3	2	-4	-5	/	/
CC(=O)c1cccc(NC(=O)c2cccc(NC(=O)c3ccco3)c2)c1	6	2	1	1	-4	/	/
N=c1n(CC(=O)c2ccc(Br)cc2)c2ccccc2n1Cc1ccccc1	0	-3	6	-5	74*	33*	i
O=C(CCCCCNc1nc(=S)[nH]c2ccccc12)NCCc1ccc(Cl)cc1	0	-2	3	1	55*	109	i
Cc1ccc(Cl)cc1NC(=O)c1cc2ccccc2cc1O	3	8	5	5	44*	95	i
Cc1ccccc1-c1nsc(SCC(=O)c2ccc(Cl)cc2)n1	0	-4	-2	4	-25	/	/
CNc1nc(-c2c(C)[nH]c3ccc(OC)cc23)cs1	2	11	1	2	60*	94	i
COc1cc(/C=C/C(=O)OCC(=O)Nc2cc(S(=O)(=O)N(C)C)ccc2Cl)ccc1O	2	0	-3	-4	-2	/	/
O=C(CCNC(=O)C1CCN(S(=O)(=O)c2ccccc2)CC1)Nc1ccccc1	0	-5	-2	3	48*	107	i
Cc1ccc(-c2csc3ncnc(Sc4nnc(CN5CCCCCC5=O)o4)c23)cc1	0	-4	3	2	42*	87	i
CC(=O)Nc1cccc(-c2nc3ccccc3[nH]2)c1	0	-4	1	-4	-23	/	/
Cc1ccc2c(c1)C1CN(C)CCC1N2S(=O)(=O)c1ccccc1F (centres undefined)	3	-1	1	-6	-2	/	/

Source: PubChem BioAssay
